TRHR PAM: allosteric enhancers of human TRH receptor | P34981 | TRHR cells, fluo-8 calcium fluorescence, EC20 TRH enhancement | enhancement, % at 2 µM | 0.66% of 360,000 active | AID 493056; in the data active = enhancement above about 30%; note: 0% is about no effect
Target sequence (P34981 whole entry, looked up): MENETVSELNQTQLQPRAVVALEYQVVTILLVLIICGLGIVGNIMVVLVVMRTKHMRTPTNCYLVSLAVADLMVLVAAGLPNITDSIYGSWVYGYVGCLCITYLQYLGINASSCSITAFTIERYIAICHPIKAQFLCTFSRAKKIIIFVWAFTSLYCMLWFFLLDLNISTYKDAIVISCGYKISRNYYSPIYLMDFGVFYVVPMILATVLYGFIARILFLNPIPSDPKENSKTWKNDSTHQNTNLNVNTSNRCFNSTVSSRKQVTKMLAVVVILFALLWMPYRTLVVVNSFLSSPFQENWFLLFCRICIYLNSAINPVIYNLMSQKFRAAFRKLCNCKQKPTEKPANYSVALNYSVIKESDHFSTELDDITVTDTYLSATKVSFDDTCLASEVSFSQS
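Enhancer read-out: after compound pinning and an initial kinetic agonist-mode read, an EC20 of TRH (10 nM final) was injected and fluo-8 calcium signal (Ex 480/Em 530) followed at 1 s/cycle for 100 cycles in TRHR-expressing cells.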
D1 PAM: human D1 dopamine receptor positive modulation | P21728 | HEK293 TREx D1 cells, calcium flux, dopamine EC20 potentiation | potentiation, % at 10 µM | 0.036% of 360,000 active; in the data active = potentiation above about 30%; note: 0% is about no effect
D1 antagonist: blocks dopamine activation of the human D1 receptor; HEK293 TREx D1 cells, calcium flux, dopamine EC80; hits give low values; activity change, negative = inhibition, % at 10 µM; 3.2% of 360,000 active; in the data active = activity change below about -30%; note: % is set by controls: 0 for no effect and ±100 for the full control effect
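Inducible Hek293 Trex D1 cells (tetracycline, overnight, 30 C). Calcium dye 30–90 min RT. Antagonist mode: EC80 dopamine added after 180 s compound read.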
D1 agonist: activates the human D1 dopamine receptor | P21728 | HEK293 T-REx D1 cells, calcium flux, agonist mode | 1% of 360,000 active | AID 504660 | activation, % at 2 µM; note: 0% is about no effect
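Tetracycline-induced HEK293 TREx D1 cells, force-coupled to calcium signalling, were dye-loaded with a no-wash calcium kit. Compound was pin-added after a 10 s baseline. Fluorescence was read kinetically at 1 cycle/s for 180 s, with calcium rises flagged as agonism.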
TRHR ag: TRH receptor (human) agonism. P34981. TRHR cells, calcium flux fluo-8, FDSS agonist mode. activation, % at 2 µM. 0.18% of 360,000 active; note: 0% is about no effect
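In this calcium-flux screen, cells bearing human TRHR are dye-loaded with fluo-8, baselined for 10 cycles, then exposed to library compounds; positive kinetic calcium responses during the agonist phase mark hits, with TRH as control.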
Numbers without * were called inactive; nt = no result given; ! = a repeat was not active. Sampled rows, rich in hits. Any-hit rate of the full collection: about 4.6%. Cut-off read from the data, not from the text of the source, unless noted: active = activation above about 30%; inactive = the rest.

SMILES	TRHR PAM	D1 PAM	D1 antagonist	D1 agonist	TRHR ag
Cc1ccc(C(=O)NC(=S)NNC(=O)COc2ccccc2C)cc1	1.5	1.8	3.4	30.6*	3.9
COc1ccc(S(=O)(=O)N2CCCC(C(=O)NCc3ccccc3)C2)cc1 (stereo unspecified)	-1.8	-6.4	-30.9*	17.7	0.2
CCN(CC)CCn1c(=O)n(-c2ccc(Cl)cc2)c(=O)c2c3c(sc21)CN(C)CC3	0.6	-6.2	-1.9	8.0	4.8
COc1ccccc1C1CC(c2ccc(NS(C)(=O)=O)cc2)=NN1S(=O)(=O)c1ccccc1 (stereo unspecified)	2.6	-0.1	4.3	4.8	0.3
Cn1ncc(Cl)c1C(=O)Nc1ccc2c(c1)CCC2	2.9	3.4	-5.5	2.3	0.3
CC(C(=O)NCC1CCCO1)n1cccc1C(=O)c1ccccc1 (stereo unspecified)	8.8	-1.9	-31.5*	1.5	-0.5
CCOC(=O)CNC(=O)COc1ccc(Cl)cc1Br	-0.7	2.2	5.4	0.4	-0.8
Cc1noc(/C=C/c2ccco2)c1S(=O)(=O)N1CCC(C(=O)NCc2ccco2)CC1	-3.4	-4.5	-15.2	3.5	-0.8
COc1ccc(-c2cc(C(=O)OCc3ccccn3)c3ccccc3n2)cc1	-9.2	-6.5	-34.3*	12.8	0.7
CC(NC(=O)c1ccc(N(C)C)cc1)C1CC2CCC1C2 (stereo unspecified)	-7.4	-3.4	nt	1.0	-0.8
COC(=O)Cc1ccc(NC(=S)NCCC(C)C)cc1	-0.4	-1.6	-28.4	10.9	-0.1
O=C(CCn1ccc2cc(S(=O)(=O)N3CCCC3)ccc21)NCc1cccc(F)c1	-12.0	0.1	-32.6*!	1.3	-1.4
CC1CN(C(=O)Nc2ccc3snnc3c2)c2ccccc21 (stereo unspecified)	-1.0	-6.8	-62.5*	4.4	0.7
CCN(CC(=O)Nc1c(F)cccc1F)C(=O)CNC(=O)c1ccc2c(c1)OCO2	8.1	-4.0	-32.5*	4.3	0.4
CSc1ccc(S(=O)(=O)Nc2ccc3c(c2)OCCO3)cc1	-3.6	-2.6	-30.1*	12.7	-0.2
COc1ccccc1NC(=O)CSc1nnc(-c2ccco2)n1N	-8.4	-1.5	11.2	-0.4	0.8
COc1ccc(CCNC(=S)Nc2ccccc2)cc1	0.2	-13.8	-36.1*	7.0	-2.3
COc1ccc(CSCCNC(=S)Nc2ccccc2)cc1Cl	-3.1	-7.6	-33.2*	17.9	-0.1
COc1ccccc1N1N=C(C(=O)c2ccccc2)C2C(=O)N(c3ccc(Br)cc3)C(=O)C21 (stereo unspecified)	-2.8	0.4	-8.8	46.1*	12.3
CS/C(Nc1cc(Cl)ccc1Cl)=C(/C#N)C(=O)c1ccco1	-7.0	-2.5	8.2	3.6	-0.3
Cc1c(C(=O)N2CCOCC2)sc2ncn(CC(=O)N3CCC(C)CC3)c(=O)c12	-2.4	0.6	0.7	1.6	0.5
CC(C)(C)NC(=O)c1cnn2c(C(F)F)cc(-c3ccccc3)nc12	0.8	1.0	-8.9	1.6	0.1
CCOc1ccc(N2C(=O)C3C(c4ccccc4)=NN(c4ccccc4)C3C2=O)cc1 (stereo unspecified)	6.1	0.1	-5.5	4.2	0.6
COc1ccc(C2C=C(c3ccc(Cl)cc3)Nc3nc(NC(C)=O)nn32)cc1 (stereo unspecified)	8.8	-4.5	-2.7	40.1*	-2.2
CC1CCN(c2nc(-c3cccnc3)nc3scc(-c4ccccc4)c23)CC1	40.6*	-4.2	0.5	1.4	-0.4
SMILES	TRHR PAM	D1 PAM	D1 antagonist	D1 agonist	TRHR ag
NC(=O)CSc1nnc(Cc2csc(Nc3ccccc3)n2)n1Cc1ccccc1	-3.7	-4.0	10.6	0.6	-0.1
OCCOCCN1CCN(C(c2ccccc2)c2ccc(Cl)cc2)CC1 (stereo unspecified)	4.3	-3.2	11.0	9.5	0.9
O=C(O)CCCN1C(=O)/C(=C/c2cn(-c3ccccc3)nc2-c2cccs2)SC1=S	-6.3	-5.0	-36.6*	50.6*	1.3
CCn1c(SCC(=O)c2[nH]c(C)c(C(C)=O)c2C)nnc1-c1ccccc1	-2.7	-5.1	-34.9*	8.6	0.0
CN1CCN(/N=C/c2ccc(-c3ccc([N+](=O)[O-])cc3Cl)o2)CC1	3.5	-8.9	-7.9	52.1*	12.0
CCCn1c(=O)c2sccc2n2c(CCCC(=O)N3CCN(c4cccc(Cl)c4)CC3)nnc12	1.1	-3.5	5.6	2.2	-0.2
Cc1cc(SCC(=O)N/N=C/c2ccc(O)c(O)c2)c(C)cc1Br	-2.0	-4.8	-31.7*	2.2	0.8
COc1ccc(OC)c(C(=O)CSc2nnc(Cc3cccs3)n2CCc2ccccc2)c1	-7.1	3.5	2.5	51.3*	-1.0
CCN(CC)C(=O)Cn1cc(C(=O)C(=O)NCCc2ccccc2)c2ccccc21	-7.4	0.2	-2.8	0.9	-0.5
N#Cc1c2ccc(O)cc2n2ccccc12	-13.8	-5.0	-3.1	57.6*	24.8
CC(=O)N1CCN(c2cc(N3CCCC3)c(F)cc2[N+](=O)[O-])CC1	-4.3	-2.4	-14.3	0.7	-3.2
COc1ccc2c(c1)c1c(c(=O)n(Cc3ccccc3)c(=O)n1CC(=O)Nc1cc(C)cc(C)c1)n2C	2.7	0.2	2.3	0.7	0.1
CCOc1ccc(S(=O)(=O)N(C(=O)c2ccncc2)c2ccc3oc(C)c(C(=O)OC)c3c2)cc1	-6.4	-1.9	-45.5*	2.4	0.4
O=C(CN1C(=O)c2cccnc2Oc2ccc(Cl)cc21)NCCCN1CCCCC1	1.1	2.8	-38.2*	0.3	0.4
COc1cccc(N2CC34C=CC(O3)C(C(=O)O)C4C2=O)c1 (stereo unspecified)	-1.7	-0.1	-42.4*	0.1	1.1
CCC(C)C(NC(=O)OCc1ccccc1)C(=O)OCN1C(=O)c2ccccc2C1=O (stereo unspecified)	-9.6	-1.4	5.0	27.8	0.9
COc1ccc(-c2nc(NC(=O)c3[nH]c(C)c(C(C)=O)c3C)sc2C)cc1	1.2	-12.4	-90.6*	14.8	-0.1
S=C(NCCc1ccccc1)Nc1ccc(Br)cc1	1.4	-9.8	-51.5*	15.4	-0.7
CCOc1ccccc1CNC(=O)Cn1nc(N2CCN(c3ccccc3)CC2)ccc1=O	-4.9	0.2	-14.3	2.2	0.1
O=C(Nc1cccc(Br)c1)c1cc(-c2ccc3c(c2)OCCO3)on1	5.1	-1.9	-40.8*	15.8	-0.7
O=C(c1ccc([N+](=O)[O-])cc1)N1CCSC1c1cccc(Cl)c1 (stereo unspecified)	-1.1	-12.5	-34.9*	3.3	1.5
N#CCSc1nnc(N)s1	-4.6	-8.1	4.9	1.1	0.0
NC(=O)COC(=O)c1cccc(S(=O)(=O)N2CCN(c3ccccc3)CC2)c1	1.6	-0.8	-13.3	6.1	0.4
COc1ccc(OCCNC(=S)Nc2cccc3ccccc23)cc1	0.3	-3.5	-39.3*	3.5	0.3
Cc1ccc(CNC(=O)C2CCN(S(=O)(=O)c3c(C)noc3/C=C/c3ccco3)CC2)cc1	4.9	-10.2	-47.5*	8.6	-0.4

Bioassay records as filed in PubChem BioAssay.
